Our source for the growth inhibition values is PubChem BioAssay (NCI).

A short description of experiment [1]: NCI Yeast Anticancer Drug Screen. Data for the rad50 strain (AID 155).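 Note: 0% = growth of vehicle-only cultures of the same strain.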 Particulars: S. cerevisiae rad50 strain growth inhibition; at 50.0 µM; stronger effect = higher value. In outline: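 Yeast carrying a defined DNA repair defect were exposed to test compounds, and growth was compared with vehicle-treated controls to give percent inhibition.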
Experiment [2] in a line: NCI Yeast Anticancer Drug Screen. Data for the mec2-1 strain (AID 157). The following applies: S. cerevisiae mec2-1 strain, at 50.0 µM, stronger effect = higher value. In outline: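 Test agents were screened against the mec2-1 yeast strain, with defined DNA repair or cell cycle alteration. Growth was scored as inhibition against vehicle-only controls.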
Experiment [3] is described as follows: NCI Yeast Anticancer Drug Screen. Data for the sgs1 mgt1 strain (AID 161).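 Note: 0% = growth of cultures given vehicle only.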 Particulars: S. cerevisiae sgs1 mgt1 strain, at 50.0 µM, stronger effect = higher value. In outline:
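Mutant yeast exposed to compound; growth scored against vehicle-only wells.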

Experiment [4] in a line: NCI Yeast Anticancer Drug Screen. Data for the cln2 rad14 strain (AID 165).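 Note: 0% = growth equal to vehicle treated cultures.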 The following applies: S. cerevisiae cln2 rad14 strain, at 50.0 µM, stronger effect = higher value. In outline: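 Growth of compound-exposed yeast (cln2 rad14 genotype) measured and expressed as inhibition relative to vehicle.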
The nature of experiment [5]: NCI Yeast Anticancer Drug Screen. Data for the bub3 strain (AID 167). Particulars: S. cerevisiae bub3 mutant strain, at 50.0 µM, stronger effect = higher value. Put shortly: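 Compounds were applied to a genetically altered yeast strain carrying a cell-cycle control defect. Growth inhibition was scored against vehicle-treated controls.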
Experiment [6] can be described thus: NCI Yeast Anticancer Drug Screen. Data for the mlh1 rad18 strain (AID 175). Particulars: S. cerevisiae mlh1 rad18 strain growth inhibition; at 50.0 µM; stronger effect = higher value. Put shortly: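 In this whole-cell yeast screen, a strain with altered DNA damage repair is challenged with compound, and its growth is measured against matched vehicle-treated controls.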

This is part of a sample that, as a whole, favours compounds with a hit. Of some 79,000 tested, about 15% had one in any assay. Values without a mark were called inactive. Activity calls are given as the source filed them. Cut-off read from the data, not from the text of the source: active = growth inhibition above about 70%; inactive = the rest. Where a SMILES comes first, the peptide text is derived from it. [ ]: non-standard residue; d: D form. The star is where a group is joined. Cbz = O=C(OCc1ccccc1)*; Nva = CCC[CH](N)C(=O)O; Bn = c1ccc(C*)cc1

Take `CC(C)C(NC(=O)C(CSCc1ccccc1)NC(=O)OCc1ccccc1)C(=O)O` (stereo not given) (Cbz-Cys(Bn)-Val-OH; configuration not given here): the growth inhibition in experiment [1] is 24.1%; in experiment [2], -2.4%; in experiment [3] it was 13.4%; in experiment [4], 28.1%; in experiment [5], -2.1%; in experiment [6], 21.1%.
As to `O=C(O)CC(NC(=O)C(CC(=O)OCc1ccccc1)NC(=O)OCc1ccccc1)C(=O)OCc1ccccc1` (stereo not given), the growth inhibition in experiment [1] is 44.5%; in experiment [2] it was 20.6%; in experiment [3], 27.4%; in experiment [4], 24.4%; in experiment [5], -5.8%; in experiment [6] it was 36.6%.
Take `C(/Cc1ccc2c(c1)OCO2)=N\NC1=NCCN1`: the growth inhibition in experiment [1] was -8.5%; in experiment [2] it was -0.55%; in experiment [3], 1.55%; in experiment [4], -19.4%; in experiment [5] it was 5.2%; in experiment [6] it was 18.1%.
For the compound `O=C(Nc1cc2[nH]c(=O)c3ccccc3c2cc1[N+](=O)[O-])C(F)(F)F`, the growth inhibition in experiment [1] was 40%; in experiment [2], -5.85%; in experiment [3], 10.8%; in experiment [4], 0.9%; in experiment [5], -12.4%; in experiment [6] it was 0.25%.
In the case of `Cn1nnc2c1C(=O)c1ccccc1C2=O`, the growth inhibition in experiment [1] was 0.6%; in experiment [2], -14%; in experiment [3], 29.4%; in experiment [4] it was -50.3%; in experiment [5], -8.5%; in experiment [6] it was -0.7%.
For the compound `Nc1[nH]c(=S)[nH]c(=O)c1N=Nc1c(Br)cc(S(N)(=O)=O)cc1Br`, the growth inhibition in experiment [1] was 4.65%; in experiment [2], -15.9%; in experiment [3] it was -24.1%; in experiment [4], -24.9%; in experiment [5] it was 9.2%; in experiment [6], 0.25%.
Regarding `C=CCOC(=O)Nc1ccc(S(=O)(=O)N(CCC)CCC)cc1`, the growth inhibition was -13.3% in experiment [1]; -33% in experiment [2]; 32% in experiment [3]; -23.4% in experiment [4]; -14.7% in experiment [5]; -17.2% in experiment [6].
Turning to `C=C(C)C(=O)OCCOCC(CC)CCCC` (stereo not given), the growth inhibition in experiment [1] is 11.2%; in experiment [2], -8.8%; in experiment [3], -5%; in experiment [4] it was -0.3%; in experiment [5] it was -3.35%; in experiment [6], -1.8%.
Take `CC(C)C1CC[C@H](C)C[C@@H]1OC(=O)C(C(=O)O[C@H]1C[C@@H](C)CCC1C(C)C)C(O)[C@@H]1OC(C)(C)O[C@H]1C1COC(C)(C)O1` (stereo not given in full): the growth inhibition is 73.8% (active) in experiment [1]; 90.8% (active) in experiment [2]; 91.9% (active) in experiment [3]; 44.7% in experiment [4]; 90.8% (active) in experiment [5]; 56.9% in experiment [6].
For `O=c1ccc2c(-c3ccccc3S(=O)(=O)O)c3ccc(O)c(O)c3oc-2c1O`, the growth inhibition in experiment [1] is 3.45%; in experiment [2], 13.3%; in experiment [3], -4.4%; in experiment [4], 11%; in experiment [5] it was 15.6%; in experiment [6] it was 4.4%.
`CC1CC(=O)C(CCC#N)=C(O)C1` (stereo not given): the growth inhibition in experiment [1] was 4.85%; in experiment [2], -14.2%; in experiment [3] it was -8.15%; in experiment [4] it was -9.9%; in experiment [5] it was 5.55%; in experiment [6] it was 4.95%.
Turning to `CC(=O)N(C(C)=O)n1c(Cc2ccc(Cl)cc2)n[nH]c1=O`, the growth inhibition was 32.1% in experiment [1]; -53.7% in experiment [2]; -26.3% in experiment [3]; -5.55% in experiment [4]; -30.9% in experiment [5]; -65% in experiment [6].
Take `Cn1c(=O)c2c(-c3ccccc3)cc(-c3ccccc3)nc2n(C)c1=O`: the growth inhibition in experiment [1] is -18.8%; in experiment [2] it was -16.1%; in experiment [3], 1.95%; in experiment [4], -30.7%; in experiment [5], -10.7%; in experiment [6], -21.4%.
Consider `O=C(Cc1cccc2ccccc12)NO`, for which the growth inhibition in experiment [1] is 18.3%; in experiment [2], 5.05%; in experiment [3], 6.7%; in experiment [4], -32.3%; in experiment [5], -28.4%; in experiment [6], 11.6%.
`O=[N+]([O-])c1ccc(Oc2ccc(Cl)cc2)cc1`: the growth inhibition in experiment [1] is 16.9%; in experiment [2], -11.8%; in experiment [3], 14.6%; in experiment [4] it was 2.1%; in experiment [5] it was -18.9%; in experiment [6], 21.8%.
As for `CCCC(N)S(=O)(=O)O` (stereo not given), the growth inhibition in experiment [1] was -25.6%; in experiment [2], -10.6%; in experiment [3], -23.9%; in experiment [4], -14.1%; in experiment [5] it was 6.1%; in experiment [6] it was -11.2%.
As for `O=C1OC(=O)C2C3CCC(O3)C12` (stereo not given), the growth inhibition is 13.9% in experiment [1]; 7.4% in experiment [2]; 4.75% in experiment [3]; -0.8% in experiment [4]; -0.5% in experiment [5]; -5% in experiment [6].
`O=C1NC(=O)/C(=C\c2cccc(Br)c2)N1`: the growth inhibition in experiment [1] was -7.95%; in experiment [2], 4.15%; in experiment [3], -12.1%; in experiment [4], 6.8%; in experiment [5], 24.5%; in experiment [6] it was 8.85%.
For `CCCC(NC(=O)OCc1ccccc1)C(=O)NC(CCSC)C(=O)O` (stereo not given) (Cbz-[Nva]-Met-OH; configuration not given here), the growth inhibition was -54.6% in experiment [1]; -1.6% in experiment [2]; -4.65% in experiment [3]; 11.5% in experiment [4]; -0.85% in experiment [5]; -5.95% in experiment [6].
As for `Cc1ccc(F)c2[nH]c(-c3ccccc3)cc(=O)c12`, the growth inhibition was 14.9% in experiment [1]; 3.45% in experiment [2]; -1.2% in experiment [3]; -5.95% in experiment [4]; 8% in experiment [5]; 12% in experiment [6].
